Calls of active or inactive are those of the source. Rule for the calls: active = hit-call score of the fitted dose curve at least 0.9, where 1 is the maximum; inactive = score below 0.9.
Tests used:
[1] = read-out: Interleukin-8 (IL8), CXCL8 (gene 3576); assay: BSK_CASM3C_IL8: BioMAP Diversity Plus: CASM3C Assay for Interleukin-8 (IL8) Biomarker Activity (AID 2283042); details: primary human coronary artery smooth muscle cells; actives raise or lower the signal;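 note: IL-8 protein level quantified by ELISA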
[2] = read-out: Human Leukocyte Antigen - DR isotype (HLADR), HLA-DRA (gene 3122); assay: BSK_CASM3C_HLADR: BioMAP Diversity Plus: CASM3C Assay for Human Leukocyte Antigen - DR isotype (HLADR) Biomarker Activity (AID 2283043); details: primary human coronary artery smooth muscle cells; actives raise or lower the signal;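 note: cell-surface HLA-DR protein level quantified by ELISA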
[3] = read-out: Macrophage colony-stimulating factor (MCSF), CSF1 (gene 1435); assay: BSK_CASM3C_MCSF: BioMAP Diversity Plus: CASM3C Assay for Macrophage colony-stimulating factor (MCSF) Biomarker Activity (AID 2283044); details: primary human coronary artery smooth muscle cells; actives raise or lower the signal;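 note: M-CSF protein amount quantified by ELISA after 24 h exposure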
[4] = read-out: Low-density lipoprotein receptor (LDLR), LDLR (gene 3949); assay: BSK_CASM3C_LDLR: BioMAP Diversity Plus: CASM3C Assay for Low-density lipoprotein receptor (LDLR) Biomarker Activity (AID 2283045); details: primary human coronary artery smooth muscle cells; actives raise or lower the signal;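 note: LDLR protein level on the cell surface quantified by ELISA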
[5] = read-out: Monocyte Chemoattractant Protein-1 (MCP1), CCL2 (gene 6347); assay: BSK_CASM3C_MCP1: BioMAP Diversity Plus: CASM3C Assay for Monocyte Chemoattractant Protein-1 (MCP1) Biomarker Activity (AID 2283046); details: primary human coronary artery smooth muscle cells; actives raise or lower the signal;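 note: MCP-1 level quantified by ELISA 24 h after dosing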
[6] = BSK_CASM3C_Proliferation: Cell Proliferation Assessment in the BioMAP Diversity Plus: CASM3C Assay (AID 2283047); details: primary human coronary artery smooth muscle cells;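 note: sulforhodamine B total protein stain as relative cell number at 560 nm; sub-confluent cells exposed 48 h before staining; fitted both ways against DMSO so gain or loss of cell number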
[7] = read-out: Monokine induced gamma interferon (MIG), CXCL9 (gene 4283); assay: BSK_CASM3C_MIG: BioMAP Diversity Plus: CASM3C Assay for Monokine induced gamma interferon (MIG) Biomarker Activity (AID 2283048); details: primary human coronary artery smooth muscle cells; actives raise or lower the signal;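 note: MIG protein level measured by ELISA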
[8] = read-out: serum amyloid A (SAA), SAA1 (gene 6288); assay: BSK_CASM3C_SAA: BioMAP Diversity Plus: CASM3C Assay for serum amyloid A (SAA) Biomarker Activity (AID 2283049); details: primary human coronary artery smooth muscle cells; actives raise or lower the signal;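 note: SAA protein level quantified by ELISA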
[9] = read-out: Thrombomodulin, THBD (gene 7056); assay: BSK_CASM3C_Thrombomodulin: BioMAP Diversity Plus: CASM3C Assay for Thrombomodulin Biomarker Activity (AID 2283051); details: primary human coronary artery smooth muscle cells; actives raise or lower the signal;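 note: thrombomodulin protein level measured by ELISA 24 h after dosing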
[10] = BSK_CASM3C_SRB: Viability Assessment in the BioMAP Diversity Plus: CASM3C Assay (AID 2283050); details: primary human coronary artery smooth muscle cells;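 note: total protein by SRB staining as cytotoxicity measure in parallel cultures; cells exposed to compound for 24 h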

Measured: AC50

CCCCCCCCCCCCCCCCCC(=O)O
active: [6] 8.81 µM
not listed: [10]
inactive: all other assays above

CCCCOC(=O)CCCCCCCCC(=O)OCCCC
inactive: all assays above

CCCCCCC(=O)OCC
inactive: all assays above

Cc1ccc(N(C)C)cc1
inactive: all assays above

COC(=O)c1ccc(O)cc1
inactive: all assays above

CC(CO)OC(C)CO (stereo not given) (tested in a mixture with another compound)
inactive: all assays above

Cc1cccc(C)c1O
inactive: all assays above

CCOc1ccc2c(c1)C(C)=CC(C)(C)N2
inactive: all assays above

Cc1ccc(C(C)C)c(O)c1
not listed: [8]
inactive: all other assays above

Cc1ccc(C)c(O)c1C
inactive: all assays above

CC(=O)OCCOCCOCCOC(C)=O
inactive: all assays above

CCCCCCCCCCC
inactive: all assays above

CN[C@H]1CC[C@@H](c2ccc(Cl)c(Cl)c2)c2ccc(S(N)(=O)=O)cc21
active: [1] 35.3 µM | [2] 32.5 µM | [3] 28.2 µM | [4] 34.8 µM | [5] 30.4 µM | [6] 14.7 µM | [7] 31.2 µM | [8] 36 µM | [10] 31.3 µM
inactive: [9]

Clc1cc(Cl)c(Cl)cc1Cl
inactive: all assays above

Cc1cccc([N+](=O)[O-])c1C
inactive: all assays above

Nc1ccc2c(c1)C(=O)c1ccccc1C2=O
active: [6] 14.3 µM
not listed: [5]
inactive: all other assays above

Cc1oc(-c2ccccc2)nc1CCOc1cccc2c1ccn2CCC(=O)O
inactive: all assays above

CCOC(=O)CCC(=O)OCC
inactive: all assays above

Cc1ccccc1Cl
inactive: all assays above

C[C@]12C=CC(=O)C=C1CC[C@@H]1[C@@H]2C(=O)C[C@@]2(C)[C@H]1CC[C@]2(O)C(=O)CO
active: [1] 0.184 µM | [3] 0.243 µM | [5] 0.242 µM | [8] 0.699 µM
not listed: [10]
inactive: all other assays above

COc1ccc(C)cc1N
inactive: all assays above

C=CCOC(=O)c1ccccc1C(=O)OCC=C
inactive: all assays above

Cc1ccc2ncccc2c1
inactive: all assays above

CNC(=O)[C@H]1O[C@@H](n2cnc3c(NCc4cc(Cl)ccc4OCc4cc(C)no4)ncnc32)[C@H](O)[C@@H]1N
inactive: all assays above

CN1CCCC1=O
inactive: all assays above

FC(F)(F)C(F)(F)C(F)(F)C(F)(F)C(F)(F)C(F)(F)CCI
inactive: all assays above

CCCCc1ccc2c(n1)[C@@H](c1ccc(OC)cc1C[C@H](C)C(=O)O)[C@H](C(=O)O)[C@H]2c1ccc2c(c1)OCO2
inactive: all assays above

O=c1c(O)c(-c2ccc(O)c(O)c2)oc2cc(O)cc(O)c12
active: [1] 11.6 µM | [3] 6.34 µM | [4] 4.11 µM | [5] 9.09 µM | [6] 9.64 µM | [7] 20 µM | [10] 14.2 µM
inactive: [8] | [9]

COc1cc(-c2nc(NC(=O)c3cc4cc(C)cc(C)c4n3CC(=O)O)sc2CCC2CCCCC2)c(OC)cc1Cl
inactive: [9]
active: [1] 7.07 µM | [2] 5.92 µM | [3] 22.9 µM | [4] 4.25 µM | [5] 8.09 µM | [6] 10.8 µM | [7] 11.7 µM | [8] 8.47 µM | [10] 7.05 µM

From PubChem BioAssay (EPA / NIEHS)
